These results are taken from PubChem BioAssay (NCI).

Among the test systems are SK-MEL-2 melanoma; EKVX NSCLC; SN12C renal; UO-31 renal; TK-10 renal; ACHN renal; CAKI-1 renal; A498 renal; CCRF-CEM leukemia; RPMI-8226 leukemia; OVCAR-8 ovarian; OVCAR-5 ovarian; OVCAR-4 ovarian; SK-OV-3 ovarian; IGROV1 ovarian; OVCAR-3 ovarian; HS 578T breast; NCI/ADR-RES ovarian; SR leukemia; MOLT-4 leukemia.
Holding throughout (assay): NCI-60 one-dose screen, 48 h (100 = growth as untreated, 0 = no growth, -100 = all killed)
What all share (settings): 10 µM unless noted

Molecules are shown by their SMILES. The panel holds about 83,000 compounds, 20% with a hit somewhere; the sample as a whole holds those more often.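 For each line, cells grew in 96-well plates with the test compound present at a single concentration for 48 hours.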 Values without a mark were called inactive. Activity calls are given as the source filed them. How the source made its calls: active means growth percent below 10; inactive means the rest.

Turning to `N#Cc1c(-c2ccc(Cl)cc2)nc(NN=Cc2ccco2)nc1N1CCOCC1`, the growth in the assay on SK-MEL-2 melanoma was 82.3%; in the assay with EKVX NSCLC it was 46.5%; in the assay on SN12C renal, 82.1%; in the assay on UO-31 renal, 27.1%; in the assay on TK-10 renal, 68.8%; in the assay with ACHN renal, 76.7%. For the same molecule, the growth in the assay on CAKI-1 renal was 62.8%; with A498 renal, -19.9% (active); in the assay with CCRF-CEM leukemia it was 88.7%; in the assay on RPMI-8226 leukemia, 66.5%; in the assay with OVCAR-8 ovarian, 87.9%; in the assay on OVCAR-5 ovarian, 76.9%. Further, the growth in the assay on OVCAR-4 ovarian was 65.9%; in the assay with SK-OV-3 ovarian, 49.4%; with IGROV1 ovarian it was 25.9%; in the assay on OVCAR-3 ovarian, 66.6%; in the assay with HS 578T breast, 68.2%; with NCI/ADR-RES ovarian, 75.8%.

In the case of `CC(=O)Nc1ccc(-n2c(O)c(/C=N/NC(=O)Cc3ccccc3Nc3c(Cl)cccc3Cl)sc2=S)cc1`, the growth in the assay with SK-MEL-2 melanoma is 113%; in the assay on EKVX NSCLC, 100%; with SN12C renal, 104%; in the assay on UO-31 renal, 84.1%; in the assay on TK-10 renal it was 112%; with ACHN renal it was 99.1%. Also, the growth with CAKI-1 renal was 84.9%; with A498 renal, 97.1%; in the assay with CCRF-CEM leukemia it was 96.7%; in the assay on SR leukemia, 72.9%; in the assay with RPMI-8226 leukemia, 106%; in the assay on OVCAR-8 ovarian, 91.7%. The growth in the assay on OVCAR-5 ovarian was 114%; in the assay with OVCAR-4 ovarian, 105%; in the assay with SK-OV-3 ovarian, 111%; with IGROV1 ovarian it was 96.7%; in the assay with OVCAR-3 ovarian it was 116%; with HS 578T breast, 92.5%. The growth with NCI/ADR-RES ovarian is 101%.

For the molecule `COc1cc(/C=C/C(=O)c2cccnc2Nc2ccc(F)cc2)cc(OC)c1OC`, the growth was 27.5% with SK-MEL-2 melanoma; 69.5% in the assay with EKVX NSCLC; 16.2% in the assay on SN12C renal; 75.6% in the assay on UO-31 renal; 77.8% with TK-10 renal; 45.7% in the assay with ACHN renal. The growth in the assay with CAKI-1 renal is 51.6%; in the assay with CCRF-CEM leukemia it was -10.6% (active); in the assay on MOLT-4 leukemia, 5.4% (active); in the assay with SR leukemia, 2.85% (active); in the assay with RPMI-8226 leukemia, 1.24% (active); with OVCAR-8 ovarian, 1.62% (active). The growth with OVCAR-5 ovarian was 35.8%; in the assay with OVCAR-4 ovarian, 61.6%; with SK-OV-3 ovarian, 42%; with IGROV1 ovarian, 91.7%; with OVCAR-3 ovarian, 16.1%; in the assay with HS 578T breast it was 24.9%. In the assay on NCI/ADR-RES ovarian, the growth was 8.54% (active).

As for `COC[C@H](C)n1c(C2CCOCC2)nc2cnc3cc(-c4c(C)noc4C)c(OC)cc3c21`, the growth with SK-MEL-2 melanoma is 76.6%; in the assay with EKVX NSCLC it was 59.7%; in the assay on SN12C renal, 76.1%; in the assay on UO-31 renal, 19.5%; in the assay with TK-10 renal it was 29.4%; in the assay on ACHN renal, 43.7%. The growth in the assay with CAKI-1 renal is 16.2%; in the assay with A498 renal, 5.12% (active); in the assay on CCRF-CEM leukemia it was 61.4%; in the assay on SR leukemia, 33.5%; in the assay with RPMI-8226 leukemia, 24%; with OVCAR-8 ovarian it was 49.6%. Besides, the growth with OVCAR-5 ovarian is 79.9%; in the assay on OVCAR-4 ovarian, 54.7%; in the assay on SK-OV-3 ovarian, 7.03% (active); in the assay on IGROV1 ovarian, 66.5%; in the assay on OVCAR-3 ovarian, 49.8%; with HS 578T breast it was 12.6%. The growth with NCI/ADR-RES ovarian was 54.2%.

In the case of `COc1ccc(C(=O)/C=C/c2cccnc2Nc2cc(OC)c(OC)c(OC)c2)cc1`, the growth in the assay on SK-MEL-2 melanoma was 47.4%; in the assay with EKVX NSCLC, 61.9%; in the assay on SN12C renal, 8.5% (active); in the assay with UO-31 renal it was 51.1%; with TK-10 renal, 44.9%; in the assay on ACHN renal, 16.4%. Further, the growth is 32.2% in the assay with CAKI-1 renal; -16.5% (active) in the assay with CCRF-CEM leukemia; 2.59% (active) in the assay on MOLT-4 leukemia; -0.688% (active) in the assay on SR leukemia; -21.2% (active) in the assay with RPMI-8226 leukemia; -0.898% (active) in the assay with OVCAR-8 ovarian. In addition, the growth is 37.7% with OVCAR-5 ovarian; 39.8% with OVCAR-4 ovarian; 24.7% with SK-OV-3 ovarian; 72% in the assay on IGROV1 ovarian; 11.5% in the assay with OVCAR-3 ovarian; 36.7% with HS 578T breast. For the same molecule, the growth with NCI/ADR-RES ovarian is 4.44% (active).

Turning to `COc1ccc(/C=C/c2nc3ccccc3nc2/C=C/c2ccc(OC)cc2)cc1`, the growth in the assay with SK-MEL-2 melanoma was 101%; in the assay with EKVX NSCLC, 96.2%; in the assay with SN12C renal it was 101%; in the assay on UO-31 renal, 84.7%; in the assay on TK-10 renal, 95.8%; in the assay with ACHN renal it was 97.6%. Also, the growth with CAKI-1 renal is 86.4%; with A498 renal it was 83.9%; in the assay on CCRF-CEM leukemia it was 98.2%; in the assay on SR leukemia it was 83.8%; in the assay on RPMI-8226 leukemia it was 98.5%; in the assay with OVCAR-8 ovarian, 99.5%. Moreover, the growth with OVCAR-5 ovarian was 99.8%; in the assay on SK-OV-3 ovarian it was 102%; in the assay on IGROV1 ovarian, 110%; with OVCAR-3 ovarian it was 104%; with HS 578T breast, 90.8%; with NCI/ADR-RES ovarian, 99.5%.

For the molecule `COc1cc(C)c(C2C(C#N)=C(N)Oc3n[nH]c(-c4cccs4)c32)cc1C(C)C` (centres undefined), the growth was 102% in the assay with SK-MEL-2 melanoma; 97% in the assay on EKVX NSCLC; 103% in the assay on SN12C renal; 98.7% in the assay on UO-31 renal; 98.2% in the assay on TK-10 renal; 108% in the assay on ACHN renal. Further, the growth was 93% with A498 renal; 81.5% with CCRF-CEM leukemia; 79.4% in the assay on MOLT-4 leukemia; 87.1% with SR leukemia; 87.5% in the assay on RPMI-8226 leukemia; 89.1% with OVCAR-8 ovarian. In addition, the growth with OVCAR-5 ovarian was 115%; in the assay on OVCAR-4 ovarian, 103%; in the assay with SK-OV-3 ovarian, 98%; in the assay on IGROV1 ovarian, 108%; in the assay with OVCAR-3 ovarian it was 109%; in the assay with HS 578T breast, 103%. The growth in the assay on NCI/ADR-RES ovarian is 103%.

In the case of `CCCCCCCCCCCCC[N+](C)(C)Cc1ccccc1`, the growth was -80.2% (active) in the assay on SK-MEL-2 melanoma; 3.49% (active) with EKVX NSCLC; -55.7% (active) in the assay on SN12C renal; 43.6% with UO-31 renal; -59.5% (active) in the assay on TK-10 renal; 16.8% with ACHN renal. Also, the growth was 76.5% in the assay with CAKI-1 renal; -14.8% (active) in the assay on CCRF-CEM leukemia; -10.1% (active) in the assay with MOLT-4 leukemia; -50.9% (active) in the assay with RPMI-8226 leukemia; -30.5% (active) with OVCAR-8 ovarian; 24.9% in the assay on OVCAR-5 ovarian. For the same molecule, the growth was 8.67% (active) in the assay with OVCAR-4 ovarian; 4.31% (active) in the assay on SK-OV-3 ovarian; -49.9% (active) in the assay with IGROV1 ovarian; -61.1% (active) with OVCAR-3 ovarian; -31.4% (active) in the assay with HS 578T breast; 90.2% in the assay on NCI/ADR-RES ovarian.
